Screening results as filed in PubChem.
Compounds with a hit are over-represented: about 0.9% of the library has one in this group of screens.
TexasRed fluor: counter-screen for TRb-SRC2 inhibitors: fluorescence interference; TRb/SRC2 Texas Red total fluorescence interference; Potency, µM (top dose mostly 106 µM), without a hit: at the highest dose fluorescence change, negative = quenching; hit rate 0.29% among 280,000; AID 1479; active = well fitted curve in either direction with a large enough effect; inconclusive = small, poorly fitted or top-dose-only effect
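Human TRb ligand-binding domain at 0.6 uM with 20 nM Texas Red SRC2 peptide in Tris buffer containing 1 uM T3 and 5% DMSO, incubated with compound 5 h at ambient temperature. Total fluorescence (555/632 nm) calculated as parallel + 2 × perpendicular.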
GoLoco inh red: RGS12 GoLoco-Gai1 interaction inhibition | P63096 | Gai1:RGS12 GoLoco peptide FP, rhodamine, 10 min | Potency, µM (top dose mostly 61.6 µM), for inactives: at the highest dose activity, negative = inhibition, usual class: inhibitors | hit rate 0.44% among 230,000 | AID 880; active = well fitted inhibition curve with a large enough effect, not every such curve was filed as active; inactive = no such curve, though single readings can be large or run the other way; also: nearly all actives have a fitted effect of over 30% in size
Target sequence (P63096 whole entry, looked up): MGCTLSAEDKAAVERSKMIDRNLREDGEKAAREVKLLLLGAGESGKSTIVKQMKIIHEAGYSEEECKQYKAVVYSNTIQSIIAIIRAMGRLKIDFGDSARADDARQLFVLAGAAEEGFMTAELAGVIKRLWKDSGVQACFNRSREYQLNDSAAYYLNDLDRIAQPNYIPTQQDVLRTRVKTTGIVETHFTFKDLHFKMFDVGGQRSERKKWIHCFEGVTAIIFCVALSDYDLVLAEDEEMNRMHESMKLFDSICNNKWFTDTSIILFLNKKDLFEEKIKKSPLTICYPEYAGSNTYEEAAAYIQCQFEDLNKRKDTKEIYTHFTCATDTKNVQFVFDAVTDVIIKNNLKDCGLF
TRb-SRC2 inh: disrupts binding of human TR beta to SRC2 | P10828 | TRbeta-SRC2 peptide binding, fluorescence polarization; receptor liganded with 1 µM T3 | Potency, µM (series often up to 106 µM), inactives show at the top dose activity change, negative = inhibition, hits mostly inhibitors | hit rate 0.065% among 280,000;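 also: plate controls were bound peptide for no effect and peptide without receptor for full effect; nearly all actives have a fitted effect of over 50% in size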
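Fluorescence polarization of 20 nM Texas Red SRC2 peptide with 0.6 uM human TRb ligand-binding domain, in Tris buffer with 1uM T3 and 5% DMSO. Incubated 5 hr ambient; normalized to unbound and bound controls.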
APEX1 inh: blocks human APE1 abasic DNA cleavage. P27695. recombinant APE1, TAMRA/BHQ-2 abasic DNA cleavage fluorescence. Potency, µM (titrated, usually from 65.8 µM), for inactives: at the top dose activity change, negative = inhibition, actives largely listed as inhibitors. hit rate 0.35% among 350,000. AID 2517;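 also: plate controls were vehicle for no effect and reference inhibitor for full effect; nearly all actives have a fitted effect of over 55% in size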
Target sequence (P27695 whole entry, looked up): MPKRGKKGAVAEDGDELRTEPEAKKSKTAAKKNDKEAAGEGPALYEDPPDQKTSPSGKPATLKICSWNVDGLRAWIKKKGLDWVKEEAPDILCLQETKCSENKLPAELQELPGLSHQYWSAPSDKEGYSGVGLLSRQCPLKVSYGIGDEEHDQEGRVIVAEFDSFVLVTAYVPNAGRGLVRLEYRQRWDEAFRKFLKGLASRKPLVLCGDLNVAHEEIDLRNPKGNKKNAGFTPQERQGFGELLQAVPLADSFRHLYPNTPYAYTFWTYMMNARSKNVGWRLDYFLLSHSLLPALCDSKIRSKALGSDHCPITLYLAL
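Compound pre-exposure to 0.75 nM APE1, 15 min at ambient temperature. Reaction initiated with 50 nM TAMRA/BHQ-2 THF substrate, read immediately in kinetic mode, 525 nm excitation, 598 nm emission.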
BLM inh: blocks DNA unwinding by human BLM helicase | P54132 | recombinant BLM DNA unwinding, fluorescence dequenching | Potency, µM (series often up to 56.1 µM), inactives show top-dose activity change, negative = inhibition, actives largely listed as inhibitors | hit rate 0.2% among 350,000;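 also: plate controls were vehicle for no effect and no enzyme for full effect; nearly all actives have a fitted effect of over 35% in size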
RECQ1 helicase: inhibitors of human RECQ1 DNA helicase | AID 2549 | hit rate 0.54% among 240,000 | Potency, µM (highest dose often 57.3 µM), without a hit: top-dose activity, negative = inhibition, hits mostly inhibitors | RECQ1 DNA unwinding, red fluorescence kinetic read;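 also: plate controls were vehicle for no effect and no enzyme for full effect; nearly all actives have a fitted effect of over 30% in size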
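50 nM RECQ1T1 preincubated 15 min with compound in Tris pH 8.0 buffer with MgCl2, DTT, Tween-20 and 2.5 ug/ml poly(dI-dC); started with 200 nM TAMRA/BHQ-2 forked duplex and 2 mM ATP. Unwinding read as fluorescence (525/598 nm), two reads 2 h apart.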
Starred values were filed as active, the others as inactive; i = inactive; ? = inconclusive; / = no result shown; [ ] = dose if it differs, or a comment. Unless noted, calls follow the shape of the dose curve; as a rule, active = well fitted curve in the direction sought with a large enough effect; inconclusive = small, poorly fitted or top-dose-only effect, or another doubt; inactive = no such curve, though single readings can be large; an effect the other way counts as inactive or inconclusive. Unless noted, % is scaled to controls: 0 for no effect and ±100 for the full control effect; potency is read from the fitted curve at half-maximal effect.

SMILES | TexasRed fluor | GoLoco inh red | TRb-SRC2 inh | APEX1 inh | BLM inh | RECQ1 helicase
Nc1nc2c(ncn2[C@@H]2O[C@H](CO)[C@@H](O)[C@@H]2O)c(=[SH+])[nH]1.O=[N+]([O-])c1ccc(O)[c]([Hg])c1 | / | 0.112µM* | / | / | / | /
Clc1ccc(C(Cl)(Cl)Cl)cc1 | -5.3%[201 µM] | / | 1.5%[201 µM] | / | / | /
CCCCC(CC)C(=O)Cl (centres undefined) | -3.8%[201 µM] | / | -1.0%[201 µM] | / | / | /
Nc1ccc2nonc2c1[N+](=O)[O-] | -1.5% | 14.1µM* | -4.5% | 2.7% | -9.4% | -0.7%
Cc1ccccc1-n1c(O)c(/C=C2/C(c3ccccc3)=Nc3ccccc32)c(=O)[nH]c1=O | 31.6µM*[quencher] | 109.8% | ? | ? | -6.1% | -9.3%
Cn1cccc1/C=C1/C(=O)NC(=S)N(Cc2ccc(F)cc2)C1=O | 0.8% | 39.7% | -3.6% | ? | ? | 25.1µM*
Cc1cccc(-n2c(O)c(/C=C3/C(c4ccccc4)=Nc4ccccc43)c(=O)[nH]c2=O)c1 | -1.1% | 89.3% | -5.5% | 4.7% | -0.3% | -4.2%
Cc1ccccc1-n1c(O)c(/C=C/C=Nc2ccccc2)c(=O)[nH]c1=O | 13.2% | 259.0% | 13.5% | -11.1% | -8.2% | 25.1µM*
Cc1[nH]n(-c2ccccc2)c(=O)c1C(c1ccc([N+](=O)[O-])cc1)c1c(C)[nH]n(-c2ccccc2)c1=O | 0.355µM*[quencher] | -8.1% | 0.2%[53 µM] | 4.6% | ? | -0.4%
CCNS(=O)(=O)C(F)(F)C(F)(F)C(F)(F)C(F)(F)C(F)(F)C(F)(F)C(F)(F)C(F)(F)F | -2.4%[201 µM] | / | -1.3%[201 µM] | / | / | /
N.N.N.N.N.N.N.N.N.N.N.N.N.N.O.O.[Cl-].[Cl-].[Cl-].[Cl-].[Cl-].[Cl-].[Ru].[Ru].[Ru] | -6.1% | 8.1% | -5.6% | 8.6% | / | 14.1µM*
CCS(=O)(=O)N1N=C(c2cccc(NS(C)(=O)=O)c2)CC1c1ccccc1 (centres undefined) | 8.6% | 229.0% | 2.0% | -2.5% | -17.6% | 35.5µM*
Cc1ccc(NC(=O)Cn2cc(C(=O)c3ccccc3)c3ccccc32)cc1 | 0.0251µM*[quencher] | / | -14.9% | / | -3.6% | /
O=C1OC(c2cc(I)c(O)c(I)c2)(c2cc(I)c(O)c(I)c2)c2ccccc21 | ? | -49.6% | 13.1% | / | ? | 8.91µM*
Cc1ccc(OCC(=O)N2CCN(CCc3ccncc3)CC2)cc1 | -10.8% | / | -0.7% | / | 1.1% | /
O=C1C(Cl)=C(Cl)C(=O)C(Cl)=C1Cl | -10.5% | 0.224µM* | -2.7% | 39.8µM* | -11.2% | ?
CCC[CH2][Sn]([Cl])([CH2]CCC)[CH2]CCC | 1.4%[201 µM] | / | 8.2%[201 µM] | / | / | /
CC(C)NC(=O)N1CC(=O)N(c2cc(Cl)cc(Cl)c2)C1=O | -0.2%[201 µM] | / | 3.6%[201 µM] | / | / | /
CCN(CC)c1ccc(/C=C2\C(=O)NC(=O)N(Cc3ccco3)C2=O)cc1 | ? | 210.7% | ? | ? | 3.6% | ?
CCCCN1C(=O)/C(=C/c2ccc(N(C)C)cc2)C(=O)N(Cc2ccco2)C1=O | 39.8µM*[fluorescent] | 156.8% | ? | ? | ? | 28.2µM*
Nc1nc(=S)c2ncn([C@H]3O[C@@H](CO)[C@@H](O)[C@@H]3O)c2[nH]1 | -7.0%[53 µM] | -1.4%[21.6 µM] | -4.7%[53 µM] | 11.3%[21 µM] | 4.9%[21.4 µM] | -0.4%[25.9 µM]
Cc1cc(C=C2C(=O)NC(=S)NC2=O)c(C)n1-c1ccc2c(c1)OCO2 | 28184µM*[quencher] | 46.5% | -8.9% | 8.4% | -18.9% | -6.9%
CCCCN1C(=O)/C(=C\c2ccco2)C(=O)N(CCc2ccccc2)C1=O | 28.2µM*[fluorescent] | 133.9% | ? | ? | ? | 31.6µM*
O=C1NC(=O)N(Cc2ccccc2)C(=O)/C1=C\c1ccco1 | 3.8% | 69.2% | 3.8% | ? | ? | ?
Cc1cccc(N2C(=O)NC(=O)/C(=C\c3ccc4c(c3)CCCN4Cc3ccccc3)C2=O)c1 | 10.2% | -35.1% | 12.3% | 10.9% | -24.0% | 31.6µM*
SMILES | TexasRed fluor | GoLoco inh red | TRb-SRC2 inh | APEX1 inh | BLM inh | RECQ1 helicase
CC1=NN(c2ccccc2)C(=O)C1/C=C1/C(=O)NC(=O)N(c2cccc(C)c2)C1=O (centres undefined) | 1.6% | 9.9% | -10.3% | 9.2% | -2.8% | 2.0%
Cc1cc(C=C2C(=O)NC(=O)NC2=O)c(C)n1-c1ccc2c(c1)OCO2 | 2.8% | 26.0% | 1.0% | -0.2% | -9.3% | -13.6%
CC(C)=CC1[C@H](C(=O)OCc2cccc(Oc3ccccc3)c2)C1(C)C (some centres undefined) | 1.8%[201 µM] | / | 7.6%[201 µM] | / | / | /
CNC(=O)N(C)c1nc2ccccc2s1 | 0.0%[201 µM] | / | 0.4%[201 µM] | / | / | /
CCCCCCNC(=O)N[C@H](Cc1ccc(O)cc1)C(=O)NCCC[C@H]1CN2C(=NC[C@H]2CCC)N1CC1CCC1 | -3.9% | 14.1µM* | -2.8% | 0.4% | -0.8% | i
C=CC(=O)NCO | -1.7%[5.17e+03 µM] | / | -3.2%[5.17e+03 µM] | / | / | /
CC(=O)O.CC(=O)O.[Cd] | -5.1% | 7.1% | -2.1% | 3.98µM* | ? | ?
CCc1ccc(OCC(=O)N2CCN(CCc3ccncc3)CC2)cc1 | 708µM*[quencher] | / | -15.8% | / | -0.4% | /
Cn1cccc1/C=C1/C(=O)NC(=O)N(Cc2ccc(F)cc2)C1=O | -7.7% | 46.7% | -8.6% | -9.7% | -22.0% | ?
CC1(C)CON(Cc2ccccc2Cl)C1=O | -14.6%[201 µM] | / | -8.4%[201 µM] | / | / | /
N/C(=N\N=C/c1ccc(-c2ccc(O)c(C(=O)O)c2)o1)N[N+](=O)[O-] | ? | -0.8% | 1.1% | 7.94µM* | 51.9% | 12.6µM*
C[n+]1ccc(-c2ccncc2)cc1 | 0.0% | 10µM* | -8.7% | -1.1% | 0.3% | -3.7%
[Cu+2].[O-]c1cccc2cccnc12.[O-]c1cccc2cccnc12 | -2.1%[201 µM] | / | 3.8%[201 µM] | / | / | /
N#CC1=C(N)Oc2c(c(=O)oc3ccccc23)C1c1ccc([N+](=O)[O-])o1 (centres undefined) | 3.8% | 9.3% | 0.1% | 35.5µM* | -3.1% | i
O=[N+]([O-])c1ccc(N2CCCCCC2)c2nonc12 | / | / | / | -54.9% | -21.6% | /
CCC[CH2][Sn]([CH2]CCC)([CH2]CCC)[O][Sn]([CH2]CCC)([CH2]CCC)[CH2]CCC | 2.5%[201 µM] | / | -2.6%[201 µM] | / | / | /
